In the supplement of paper PMC10338343:
± gives the standard deviation.

What follows are sequences tested on MILI (PIWIL2) piRISC loaded with piRNA #1 (26 nt) (assay: pre-steady-state target cleavage rate (min^-1); guide: piRNA #1 5'p-UGAGGUAGUAGGUUGUAUAGUAUCCA; MIWI and MILI are mouse PIWI proteins and EfPiwi is from a freshwater sponge; tags in brackets are library labels; higher = faster piRNA-guided slicing of the target). Conditions: auxiliary factor: 500 nM mouse GTSF1.
Summary of the method: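 In HEPES–potassium acetate buffer at 33 °C, […] transcribed, DNA-blocked target RNA library was mixed with 1 nM active affinity-purified piRISC carrying one synthetic guide, with or without 500 nM GTSF1 partner protein, for 0–8 or 0–960 min. Uncleaved targets were sequenced and normalised to depth and to weakly complementary targets; three trials were pooled and k3 was capped at 0.0001 min^-1. The pre-steady-state cleavage rate followed from a burst-and-steady-state fit.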
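Further: 1 nM active piRISC with 0.1 nM target library at 33 °C single turnover.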

Row | Sequence | pre-steady-state target cleavage rate
1 | GGAGACCUUACUAUACAACCUACUACAUCA | 0.106 ± 0.013
2 | GGAGACCUAUGAUAUCAAGCUACUACCACA | 0.00606 ± 0.0028
3 | GGAGACCUAUGUAAACAACCUACUUCCUCA | 0.00599 ± 0.002
4 | GGAGACCUAUGUAUACAACCUACUAGCACA | 0.00507 ± 0.0028
5 | GGAGAGGAUACUAUAAACCUACUACCUCA | 0.0203 ± 0.0036
6 | GGAGACCAUACAAUACAACCUUCUACCUCA | 0.012 ± 0.0035
7 | GGAGUGGAUACUAUACAACGAACUACCUCA | 0.00366 ± 0.0017
8 | GGAGACCUAUGAUUACAACCUACUGACCUCA | 0.00605 ± 0.0028
9 | GGAGACCUAUGUAUACAUCCUACUAGCUCA | 0.0312 ± 0.0078
10 | GGAGACCUAUCUAUUCAACCUUCUACCUCA | 0.0069 ± 0.0028
11 | GGAGACCUAUGAUAUGUUCCUUCUACCACA | < 0.0001
12 | GGAGUGGAUAGUAUUCAACCUACUACCUCA | 0.106 ± 0.011
13 | GGAGACCUAUGUUUACAACCUACUACCUGA | 0.00584 ± 0.0023
14 | GGAGACCUAUGUAUACAAGCUACUACGUCA | 0.0451 ± 0.009
15 | GGAGACCUAUGAUAUCAAGCUACAACCUCA | 0.00699 ± 0.0025
16 | GGAGACCUAUCUAUAAAACCUACUACCUCA | 0.0877 ± 0.013
17 | GGAGACCUAUGAAUACAAGCUAGUACCUCA | 0.0081 ± 0.0031
18 | GGAGACCUAUCUAUACAACCUACUAACCUCA | 0.143 ± 0.014
19 | GGAGACCUAUGUUACAACCUACUACCUCA | 0.0425 ± 0.0076
20 | GGAGACCUAUGAUUACAACCUAUCUACCUCA | 0.00755 ± 0.003

Row | Sequence | pre-steady-state target cleavage rate
21 | GGAGUGGAUAACUAUACAACCUACUACCUCA | 0.0667 ± 0.0071
22 | GGAGACCUAUGAUAACAACCUACUACCUCU [g2:g16:cont:t1U] | 0.00588 ± 0.0024
23 | GGAGACCUAUCUAUACAACUUACUACCUCA | 0.0156 ± 0.0023
24 | GGAGUGGAUACAAUACAACCUACUUCCUCA | 0.00975 ± 0.0031
25 | GGAGUGGAUUCUAUACAACCUACUACCACA | 0.121 ± 0.011
26 | GGAGACCUAUGAAUACAACCUACUAGCUCA | 0.00444 ± 0.0022
27 | GGAGACCUAUGAUUACAACCUACUACCCUCA | 0.00361 ± 0.0029
28 | GGAGACCUAUGAUAACAAGCUACUUCCUCA | 0.00574 ± 0.0027
29 | GGAGACCUUACUAUACAUCGUACUACCUCA | 0.0364 ± 0.0047
30 | GGAGACCUAUGUAUACAACCUACUAACUCA | 0.0355 ± 0.0081
31 | GGAGACCUUACUAUACAACCAUCUACCUCA | 0.00422 ± 0.0032
32 | GGAGACCAUACUAAACAACCUACUACCACA | 0.233 ± 0.026
33 | GGAGACCUAUGUAUUCAACCUACUACGUCA | 0.00786 ± 0.0022
34 | GGAGACCUAUGAUAUGUACCUACUACCUGA | < 0.0001
35 | GGAGACCUAUGAAUACUACCUACAACCUCA | 0.00497 ± 0.0016
36 | GGAGACCUAACUAUACUUCCUACUACCUCA | 0.054 ± 0.011
37 | GGAGACCUAUGAUUACAACUUACUACCUCA | 0.00657 ± 0.0024
38 | GGAGACCAUACUAUAGAACGUACUACCUCA | 0.00933 ± 0.0017
39 | GGAGACCUUACUUUAGAACCUACUACCUCA | 0.13 ± 0.01
40 | GGAGACCUAUGAUAUCAACCUACCUACCUCA | 0.00604 ± 0.0032
